In the supplement of paper PMC8253809:

The molecules below were run on HGGX39 (paediatric high-grade glioma line) (assay: growth inhibition (% activity, log2 RLU normalised to DMSO / staurosporine); higher = more growth inhibition). Conditions: 33 µM.
In short: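 For each approved drug, the growth-inhibition value is the replicate median of per-plate normalised CellTiter-Glo data. Luminescence was log2-transformed and expressed as % activity between solvent and positive control wells. Drugs were applied in triplicate at a single final concentration of about 33 μM for 7 days at 37 °C, 5% CO2 to pHGG cell lines and H9-derived neural stem cells.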

Compound | growth inhibition [%]
CCCNC(C)C(=O)Nc1ccccc1C (centres undefined) | 0.299
NS(=O)(=O)c1cc2c(cc1Cl)NCNS2(=O)=O | 0.937
CCCNC(C)C(=O)Nc1c(C)csc1C(=O)OC (centres undefined) | 3.43
C[C@@H](O)[C@H]1C(=O)N2C(C(=O)O)=C(S[C@@H]3CN[C@H](C(=O)N(C)C)C3)[C@H](C)[C@H]12 | -2.33
O=C(O)c1cc(/N=N/c2ccc(S(=O)(=O)Nc3ccccn3)cc2)ccc1O | 1.21
CN1C(CCl)Nc2cc(Cl)c(S(N)(=O)=O)cc2S1(=O)=O (centres undefined) | 2.55
COc1ccc2cc1Oc1ccc(cc1)C[C@H]1c3c(cc4c(c3Oc3cc5c(cc3OC)CCN(C)[C@@H]5C2)OCO4)CCN1C | 3.95
CCN1CCN(C(=O)N[C@@H](C(=O)N[C@@H]2C(=O)N3[C@@H]2SC(C)(C)[C@@H]3C(=O)O)c2ccccc2)C(=O)C1=O | -0.282
COc1ccc(C2C(=O)c3ccccc3C2=O)cc1 | -0.413
[Na+].[Na+].[Na+].[O]=[V]([O-])([O-])[O-] | 0.285
Cc1noc(NS(=O)(=O)c2ccc(N)cc2)c1C | 2.16
N#C[C@@H]1CCCN1C(=O)CNC12CC3CC(CC(O)(C3)C1)C2 | 0.579
Oc1ccc(OCc2ccccc2)cc1 | 1.21
CN(C)c1ccc(C(=C2C=CC(=[N+](C)C)C=C2)c2ccc(N(C)C)cc2)cc1 | 51.4
C[C@@H](O[C@H]1OCCN(Cc2n[nH]c(=O)[nH]2)[C@H]1c1ccc(F)cc1)c1cc(C(F)(F)F)cc(C(F)(F)F)c1 | 12.5
Cc1c(C(=O)NN2CCCCC2)nn(-c2ccc(Cl)cc2Cl)c1-c1ccc(Cl)cc1 | -1.14
Cc1nnc(C(=O)NC(C)(C)c2nc(C(=O)NCc3ccc(F)cc3)c(O)c(=O)n2C)o1 | 2.25
Cn1c(=O)c2[nH]cnc2n(C)c1=O | -0.447
CCCCCCCCCCCCCCCCCCCCCCO | -0.179
CC(C(=O)O)c1ccc(-c2ccccc2)c(F)c1 (centres undefined) | 2.57

Compound | growth inhibition [%]
NC(N)=Nc1nc(CSCC/C(N)=N/S(N)(=O)=O)cs1 | -0.78
Nc1ccn(C[C@@H](CO)OCP(=O)(O)O)c(=O)n1 | -0.556
N[C@@H]1CN(c2c(F)cc3c(=O)c(C(=O)O)cn([C@@H]4C[C@@H]4F)c3c2Cl)CC12CC2 | 3.53
C=Cc1c(C)c2cc3nc(cc4[nH]c(cc5nc(cc1[nH]2)C(C)=C5CCC(=O)O)c(CCC(=O)OC)c4C)C1(C)C3=CC=C(C(=O)OC)C1C(=O)OC (centres undefined) | 1.95
N=c1nc(N2CCCCC2)cc(N)n1O | -0.0574
CC(=O)OCC(=O)[C@@]1(O)[C@H](C)C[C@H]2[C@@H]3CCC4=CC(=O)C=C[C@]4(C)[C@@]3(F)[C@@H](O)C[C@@]21C | 6.91
Cc1ccc2c(Cl)cc(Cl)c(O)c2n1 | 4.68
CCOC(=O)C1=C[C@@H](OC(CC)CC)[C@H](NC(C)=O)[C@@H](N)C1 | -0.188
O=c1cc[nH]c(=O)[nH]1 | 0.158
CC(C[N+](C)(C)C)OC(N)=O (centres undefined) | -1.35
Cc1cccc(N(C)C(=S)Oc2ccc3ccccc3c2)c1 | -1.4
O=C1c2c(O)ccc(O)c2C(=O)c2c(NCCNCCO)ccc(NCCNCCO)c21 | 61.6
CCN1CCCC1CNC(=O)c1cc(S(N)(=O)=O)ccc1OC (centres undefined) | 2.29
O=C1O[C@H]([C@@H](O)CO)C([O-])=C1O.[Na+] | -3.28
Cc1cc(C(C)(C)C)cc(C)c1CC1=NCCN1 | -0.405
Cc1ccc(-c2cc(C(F)(F)F)nn2-c2ccc(S(N)(=O)=O)cc2)cc1 | -0.617
CC[C@@H]([C@H](C)O)n1ncn(-c2ccc(N3CCN(c4ccc(OC[C@@H]5CO[C@@](Cn6cncn6)(c6ccc(F)cc6F)C5)cc4)CC3)cc2)c1=O | -0.245
O=C1CCc2ccc(OCCCCN3CCN(c4cccc(Cl)c4Cl)CC3)cc2N1 | 5.69
CC(C)(C#N)c1cc(Cn2cncn2)cc(C(C)(C)C#N)c1 | 0.325
